From PubChem BioAssay
GalR3 antag: GalR3 antagonists in HEK293 cells, primary screen, cell-based, fluorescence readout | Galanin receptor type 3 (Homo sapiens), O60755 | HEK293 GalR3-CNG cAMP membrane potential fluorescence; galR3 body fused to GalR1 C-terminus | inhibition, % at 3 µM | 360,000 compounds, 0.44% hits;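 active = inhibition above the screen-wide average plus 3 SD, cut at about 13% in these data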;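 note: forskolin and galanin both at EC90 stimulate the cells; cAMP rise reported by CNG channel membrane potential dye signal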
Target sequence (O60755 1-299 limits assumed): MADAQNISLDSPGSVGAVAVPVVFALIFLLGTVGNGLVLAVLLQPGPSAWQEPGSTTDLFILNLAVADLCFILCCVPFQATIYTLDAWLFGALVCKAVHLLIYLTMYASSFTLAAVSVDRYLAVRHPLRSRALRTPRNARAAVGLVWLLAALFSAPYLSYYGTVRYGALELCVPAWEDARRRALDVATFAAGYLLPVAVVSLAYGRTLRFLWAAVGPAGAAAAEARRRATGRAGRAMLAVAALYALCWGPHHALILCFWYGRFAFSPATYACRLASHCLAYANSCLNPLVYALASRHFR
Jurkat NFkB inh: inhibitors of induced NF-kB luciferase reporter, primary screen, TCR NF-kB activation inhibitor project, cell-based, luminescence, uHTS. inhibition, % at 4 µM. Jurkat, PMA/ionomycin-induced NF-kB luciferase reporter. 330,000 compounds, 0.53% hits; in the data active = inhibition above about 50%
NR2F2 inh: NR2F2 transcriptional activity inhibitors, primary screen, cell-based, luciferase reporter, HEK293T, luminescence. COUP transcription factor 2 (Homo sapiens), P24468. HEK293T NGFI-A luciferase reporter. inhibition, % at 8.6 µM. 370,000 compounds, 0.7% hits. AID 686940, 2013;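 active = inhibition above a per-plate cutoff, mean inhibition of test wells between control levels plus 3 SD, cut at about 38% in these data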;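 note: cells cotransfected with COUP-TFII expression vector driving the NGFI-A reporter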
697 NFkB inh: inhibitors of PMA/ionomycin-induced NF-kB reporter, 697 cells, primary screen, B-cell NF-kB inhibitor project, cell-based, luminescence, uHTS; 697 B-cell NF-kB luciferase reporter, 16 h; inhibition, % at 4 µM; 330,000 compounds, 0.33% hits; in the data active = inhibition above about 35%
Gli-Sufu antag: Gli-Sufu pathway antagonists, primary screen, luciferase luminescence, Sufu-KO-LIGHT cells, uHTS; Sufu-KO-LIGHT fibroblasts, Gli luciferase reporter luminescence; inhibition, % at 5 µM; 340,000 compounds, 0.74% hits; AID 588413, 2011;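 active = inhibition above about 55%, limit read from the data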
Gli-Sufu confirm: Gli-SUFU pathway antagonists, confirmation, single concentration, luciferase luminescence, Sufu-KO-LIGHT cells; shares compounds with Gli-Sufu antag; Gli luciferase reporter; inhibition, % at 5 µM; 2,500 compounds, 40% hits; AID 602428, 2012;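 active = mean inhibition at 5 µM reaching about 45%, limit read from the data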
SufuKO cytotox: cytotoxicity in Sufu-KO-LIGHT cells, confirmation, cytotoxicity control for Gli-SUFU antagonist project, cell-based, ATP luminescence, single concentration. shares compounds with Gli-Sufu antag. cytotoxicity, % at 5 µM. 2,500 compounds, 32% hits;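 active = mean cytotoxicity at 5 µM above about 25%, limit read from the data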;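 note: cells exposed to compound overnight for roughly 16 to 18 hours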
Wnt3a cs: Wnt3a reporter signal inhibition, confirmation, counter-screen for Gli-SUFU antagonist project, Wnt-LIGHT cells, luminescence, single concentration; shares compounds with Gli-Sufu antag; Wnt3a-driven luciferase reporter; inhibition, % at 6.25 µM; 2,500 compounds, 20% hits; AID 651995, 2013;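 active = mean inhibition above about 25%, limit read from the data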
Numbers stand for hits; 0 = inactive; - = no result given. An excerpt weighted towards active compounds, which were near 2% of everything screened.

SMILES | GalR3 antag | Jurkat NFkB inh | NR2F2 inh | 697 NFkB inh | Gli-Sufu antag | Gli-Sufu confirm | SufuKO cytotox | Wnt3a cs
COc1ccccc1NCC(=O)n1nc(C)cc1C | 0 | 0 | 0 | 0 | 0 | 0 | 0 | 0
COc1ccc(C(CC(=O)O)NC(=O)COc2ccccc2)cc1 (stereo not given) | 0 | 0 | 0 | 0 | 0 | 0 | 0 | 0
CCCCN1C2=NCCCN2c2cc(C)c(C)cc21 | 0 | 0 | 0 | 0 | 64.3 | 66.6 | 39.1 | 28.6
COCC(C)n1c(C)cc(C(=O)COC(=O)c2cnc(Cl)c(Cl)c2)c1C (stereo not given) | 0 | 0 | 0 | 0 | 0 | - | - | -
Cc1nc(S(=O)(=O)Cc2ccccc2)nc2c1CCC2 | 0 | 0 | 0 | 0 | 0 | - | - | -
O=C(C1CCCN1S(=O)(=O)c1ccc(F)cc1)N1CCc2ccccc2C1 (stereo not given) | - | - | 0 | - | - | - | - | -
Nc1ncnc2c1ncn2C1OC(CO)C2OC21 (stereo not given) | 0 | - | 0 | - | - | - | - | -
COc1cc(C2C3=C(COC3=O)Oc3cc4c(cc32)OCO4)ccc1OC(C)=O (stereo not given) | 0 | - | 0 | - | 0 | - | - | -
COc1cc(C(C#N)N2CCCCC2)ccc1O (stereo not given) | 0 | 0 | 0 | 0 | 0 | - | - | -
O=C(c1cc2n(n1)C(C(F)(F)F)CC(c1ccc(Cl)cc1)N2)N1CCCC1 (stereo not given) | 0 | 0 | 0 | 0 | 57 | 0 | 0 | 0
CN1CCCN(Cc2ccccc2C(F)(F)F)CC1 | 0 | 0 | 0 | 0 | 94 | 0 | 0 | 0
O=C(COc1ccc(F)c(Cl)c1)N[C@H]1CCCN(CC2CC2)C1 | - | - | 0 | - | - | - | - | -
COCCNC(=O)c1cnn2c(C(F)F)cc(-c3ccc(C)cc3)nc12 | 0 | 0 | 0 | 0 | 0 | - | - | -
Cc1ccc2c(c1)C(=O)CC(O)(C(F)F)O2 (stereo not given) | 0 | 0 | 0 | 0 | 55 | 0 | 0 | 0
COc1ccccc1CN(C)C(=O)c1cccc(S(=O)(=O)N2CCCC2)c1 | 0 | 0 | 0 | 0 | 0 | - | - | -
Cc1ccc(Nc2cc(C)nc(NCc3ccccc3)n2)cc1 | 0 | 0 | 0 | 0 | 0 | 0 | 0 | 0
CCOc1cc(C(C(=O)NCC2CCCO2)N(C(=O)Cn2nnc3ccccc32)c2ccc(OC)c(OC)c2)ccc1O (stereo not given) | 0 | 0 | 0 | 0 | 57.5 | 0 | 0 | 0
CCOC(=O)CNC(=O)CSc1nc(-c2ccccc2)ns1 | 0 | 0 | 0 | 0 | 62 | 0 | 0 | 0
Cc1oc(-c2cccc(Cl)c2)nc1CN1CCC(C(=O)N2CCN(c3ccccc3F)CC2)CC1 | - | 0 | 0 | 0 | 83.9 | 0 | 0 | 0
CCC(=O)NC1CCN(C(=S)NC)CC1 | 0 | 0 | 0 | 0 | 56.8 | 0 | 0 | 0
Cc1ccccc1CN[C@@H]1CC[C@@]23CCCN2C(=O)CCC[C@H]3C1 | - | - | 0 | - | - | - | - | -
COc1ccc2[nH]c(=O)c(CN(C(=O)c3cccnc3)c3ccc(C)cc3)cc2c1 | 0 | 0 | 0 | 0 | 83 | 0 | 0 | 0
Cn1cccc1C=NNC(=O)c1cc(-c2ccc(Cl)cc2)n[nH]1 | - | - | 0 | - | - | - | - | -
COc1ccccc1N(O)C1CC(=O)N(c2ccc(Br)cc2)C1=O (stereo not given) | 0 | 0 | 0 | 0 | 0 | - | - | -
